# High-throughput results: PubChem, National Center for Advancing Translational Sciences (NCATS)
# HCV inhibitor: blocks hepatitis C virus; Huh7.5.1 HCVcc-Cre infection, luciferase reporter, 44 h; Potency, µM (doses to about 41.8 µM), inactives show top-dose activity change, negative = inhibition, usual class: inhibitors; AID 651820; hit rate 3.4% among 340,000; active = well fitted inhibition curve with a large enough effect; inconclusive = small, poorly fitted or top-dose-only effect, or another doubt; inactive = no such curve, though single readings can be large or run the other way; also: potency is read from the fitted curve at half-maximal effect
#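 Infectious HCVcc-Cre (~0.5 moi) was added to cells just after compound, with cells seeded 4 h earlier at 1,000 per well. Luciferase activity after 44 h culture reported infection; substrate was incubated 15 min at room temperature before reading.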
# FMDV inh: antivirals against foot and mouth disease virus; FMDV antiviral cell-based qHTS; Potency, µM (doses to about 57.9 µM), for the others: at the highest dose activity change, negative = inhibition, usual class: inhibitors; hit rate 1.2% among 410,000; calls by dose curve; tested in HEK293T cells; also: read-out not given here; potency is read from the fitted curve at half-maximal effect; nearly all actives have a fitted effect of over 45% in size
# VACV Venus inh: inhibitors of vaccinia virus (Venus reporter); Potency, µM (doses to about 36.5 µM), inactives show at the highest dose activity change, negative = inhibition, usual class: inhibitors; Vaccinia virus Venus reporter expression, fluorescence; hit rate 0.46% among 330,000; calls by dose curve; tested in A549 cells; also: potency is read from the fitted curve at half-maximal effect; nearly all actives have a fitted effect of over 30% in size
# HCMV antiviral: blocks human cytomegalovirus replication | activity change, negative = inhibition, % at 57.5 µM | hit rate 4.5% among 410,000 | HFF cells, HCMV-luciferase reporter, 72 h; hits give low values | AID 1259415; in the data active = activity change below about -60%; inconclusive = no clear call, values can overlap the other calls; inactive = above about -39%
#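 After 16 h attachment at 37C, HFF cells received test compound and HCMV-luciferase (1 PFU/cell); reporter luminescence read 72 h later, data normalized against buffer-only and known inhibitor Salinomycin.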
# Vaccinia mCherry: vaccinia inhibition (mCherry reporter). hit rate 0.63% among 310,000. Potency, µM (titrated, usually from 36.5 µM), without a hit: at the top dose activity change, negative = inhibition, actives largely listed as inhibitors. Vaccinia virus mCherry reporter infection, fluorescence. AID 720579; calls by dose curve; tested in A549 cells; also: potency is read from the fitted curve at half-maximal effect; nearly all actives have a fitted effect of over 35% in size
# An asterisk follows results filed as active; i = inactive; ? = inconclusive; / = not tested or not shown; + = active, no number; ! = repeats disagree; [ ] = dose if it differs, or a comment. An excerpt weighted towards active compounds, which were near 7.3% of everything screened. % is scaled to controls: 0 for no effect and ±100 for the full control effect.
SMILES,HCV inhibitor,FMDV inh,VACV Venus inh,HCMV antiviral,Vaccinia mCherry
COc1cccc(CN2CCN(c3nc4nonc4nc3N3CCCCC3)CC2=O)c1,4%,19%,/,-37,/
COc1ccc(C(=O)Nc2ccc3nc4c(c(Nc5ccc(OC)c(OC)c5)c3c2)CCCC4)c(OC)c1,/,-17%,-10%,-92*,-14%
CCOC(=O)[C@]12Cc3ccc4ccccc4c3[C@H]1N(Cc1ccccc1)C(=O)c1ccccc12,/,22µM*,-7%,59,-13%
Cn1cccc1/C=C1/C(=O)NC(=O)N(Cc2ccc(F)cc2)C1=O,8%,?,23%,-31,i
COC(=O)c1c(NC(=O)C2CCCO2)sc2c1CCC2 (configuration not stated),5.6µM*,11%,?,-37,/
COc1ccc(C2C(C(=O)Nc3ccccn3)=C(C)Nc3ncnn32)c(OC)c1 (configuration not stated),7%,-22%,-2%,-64*,-2%
O=C(OCc1cccs1)c1ccccc1NS(=O)(=O)c1ccc2c(c1)OCCO2,8.9µM*,16%,-13%,-16,i
Nn1c(-c2ccccc2)cc(-c2ccccc2)cc1=O,6%,4%,-21%,-20,i
O=C(NNc1ccccc1Br)C(O)(c1cccc(C(F)(F)F)c1)c1cccc(C(F)(F)F)c1,?,35µM*,?,-99*,11µM*
COc1cccc(C(=O)Nc2cc(NC(=O)c3cccs3)ccc2C)c1OC,10µM*,0%,/,-4,/
COc1cccc(CNC(=O)C2CCN(c3nnc(-n4c(C)ccc4C)s3)CC2)c1,/,-21%,-6%,-27,-6%
S=c1sc2c(N3CCN(Cc4ccccc4)CC3)ncnc2n1-c1ccccc1,5%,28µM*,19%,-10,/
COc1ccccc1S(=O)(=O)N(C)C[C@@H]1OCc2cn(nn2)CCCC(=O)N([C@H](C)CO)C[C@H]1C,/,5%,-13%,17,-12%
CCN(CC)c1ccc(CNCCc2ccc(F)cc2)cc1,?,?,-8%,9,10µM*
CCOC(=O)C(NC(=O)c1ccccc1)(OCc1ccccc1)C(F)(F)F (configuration not stated),-4%,-6%,-6%,-33,-16%
Cc1ccc(NC(=O)C[n+]2cc(-c3ccccc3)n3c2CCC3)c(C)c1,-18%,-5%,0%,?,14%
O=C1CCCc2nc(N3CCN(C(=O)c4ccco4)CC3)ncc21,10%,24%,-9%,79,-8%
O=C(Nc1ccc([N+](=O)[O-])cc1Cl)c1cc(Br)ccc1O,/,/,0.79µM*,/,3.5µM*
CCOc1ccc(CCNC(=O)Cn2c(-c3nonc3N)nc3ccccc32)cc1OCC,14µM*,?,5%,-32,6%
Cc1c(Br)cc(C(=O)N2CCCC2)c(C)c1C,17%,1%,/,18,/
FC(F)(F)c1cccc(NC(=S)NCc2ccccc2)c1,-11%,1%,?,-73*,/
O=c1[nH]c(=O)c2ncn(C3OC(CO)C(O)C3O)c2[nH]1 (configuration not stated),/,/,-11%,/,-23%
CC(=O)c1c(C)[nH]c(C(=O)CSc2nc3ccccc3n2C)c1C,?,-31%,-24%,-78*,-27%
O=C(Nc1cc(F)ccc1F)N1CCN(c2ccnc3cc(Cl)ccc23)CC1,11µM*,32µM*,/,-83*,/
CC(=O)OC1C(O)C2=C3C4(C)C1C(C)(C)C(=O)CC4C3(O)C(OC(C)=O)C1(CC1C)C2=O (configuration not stated),/,22µM*,?,-26,?
SMILES,HCV inhibitor,FMDV inh,VACV Venus inh,HCMV antiviral,Vaccinia mCherry
CCN1CCN(C(=O)C2CCN(Cc3nc(-c4cccc(Cl)c4)oc3C)CC2)CC1,?,-14%,-11%,-26,-14%
CC(=O)Nc1cccc(NC(=O)c2cc(-c3cccnc3)nc3ccc(Br)cc23)c1,14µM*,0%,/,-28,/
CCn1c(=O)cc(OCC(=O)Nc2ccc(C)cn2)c2ccccc21,-15%,54%,/,-61*,/
O=C(CC(c1ccccc1)c1ccccc1)NCC1CCCO1 (configuration not stated),17%,-5%,/,-100*,/
Cn1c(=O)c2c(ncn2Cc2ccc(Cl)c(Cl)c2)n(C)c1=O,?,?,/,-70*,/
COc1cc(C(=O)Oc2ccccc2/C=N/NC(=O)c2ccc(C)c(Cl)c2)cc(OC)c1OC,?,9%,?,-104*,5µM*
CCOC(=O)c1cc(C)n(CC2CCC(C(=O)Nc3ccc(OCC)cc3)CC2)c1C (configuration not stated),/,-28%,-23%,-61*,-22%
O=C(C1CC(=O)N(C2CCCC2)C1)N1CCC(Cc2ccccc2)CC1 (configuration not stated),?,/,-21%,-65*,-23%
COc1ccc(NC(=O)C(=O)NCC(c2cccnc2)N2CCc3ccccc3C2)cc1 (configuration not stated),/,?,-23%,-10,-22%
CCC(=O)c1c(NCCc2ccccc2)cc(C)oc1=O,?,-18%,/,-98*,/
O=C(NC1CCN(Cc2ccccc2)C1)c1cnn(-c2ncc3c(n2)-c2ccccc2CC3)c1C1CC1 (configuration not stated),/,?,-6%,/,-28%
COc1ccccc1N(C)S(=O)(=O)c1ccc(C(=O)OCC(=O)NCCC2=CCCCC2)cc1,5%,-11%,7%,-62*,-10%
Cc1ccc(CNC(=S)NC2CCC(C(C)(C)C)CC2)cc1 (configuration not stated),?,-4%,/,?,/
COc1cccc(CNc2sc3c(c2C(=O)Nc2ccc(OC)cc2OC)CCC3)c1,/,-9%,1%,-7,-9%
O=C1OCc2ccc(NC(=O)c3c(F)cccc3Cl)cc21,-8%,29%,-4%,-85*,-17%
CCOC(=O)c1cnc(SCc2nc(N)nc(Nc3ccc(F)cc3)n2)nc1N,?,?,/,-96*,/
Cc1ccn2c(c1)nc(=O)c1cc(S(=O)(=O)N3CCOCC3)ccc12,4%,-18%,/,20,/
CN(C)c1ccc(-c2cncnc2Nc2ccc(F)cc2)cc1,/,1%,/,/,/
O=C(CCCn1c(=S)[nH]c2ccsc2c1=O)Nc1ccc2c(c1)OCCO2,-24%,-18%,1%,-75*,-21%
CCN(CCCNC(=O)c1cc2c(=O)[nH]c3ccc(C)cc3c2s1)c1ccc(C)cc1,/,-9%,-12%,-18,-1%
O=C(Nc1ccc(OC(F)(F)F)cc1)C(NS(=O)(=O)c1cccc2nsnc12)c1ccccc1 (configuration not stated),/,-11%,-16%,21,-12%
N#Cc1c(NC(=O)CCN2C(=O)c3ccccc3C2=O)oc(-c2ccccc2)c1-c1ccccc1,-27%,-21%,-22%,16,-5%
O=S(=O)(c1ccc2c(c1)OCCO2)N1CCN(c2nc(-c3ccccc3)nc3ccccc23)CC1,/,/,-8%,/,-8%
CN(C)CCCCCCNc1nccc(N2CCN(C)CC2)n1,/,/,-18%,/,-17%
Nc1nc(NCc2ccco2)nc(N2CCOCC2)c1[N+](=O)[O-],-22%,-12%,-8%,2,-21%
CNCCc1c[nH]c2ccccc12,10%,-27%,-5%,/,i
CCOc1ccc(-c2nc(-c3ccc(OC)cc3)no2)cc1OCC,7.9µM*,-1%,/,1,/
